GLS inhibitor: blocks human kidney-isoform glutaminase activity | 410,000 tested, 0.21% active | Potency, µM (doses to about 45.5 µM), inactives show top-dose activity change, negative = inhibition, most hits filed as inhibitors | O94925 | GLS enzymatic activity, qHTS titration; further: on the % scale 0 is the no-effect control and ±100 the full control effect
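Enzyme dispensed in phosphate buffer (45 mM, pH 8.2, 0.02% Tween-20), compounds pinned in, then 1 mM L-glutamine solution and the glutamate oxidase–HRP–Amplex Red mix added; fluorescence read immediately and again after 30 min at room temperature.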
L3MBTL1 inh: blocks human L3MBTL1; Q9Y468; AlphaScreen L3MBTL1–H3K9me1 peptide binding; 230,000 tested, 0.66% active; Potency, µM (doses to about 57.1 µM), for inactives: top-dose activity, negative = inhibition, usual class: inhibitors; AID 485360; further: on the % scale 0 is the no-effect control and ±100 the full control effect; nearly all actives have a fitted effect of over 60% in size
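L3MBTL1 50 nM + b-AHA-H3(1-15)K9me1 75 nM, 30 min RT; compound added, 30 min RT; streptavidin donor/Ni-chelate acceptor beads 10 ug/mL each final, 30 min RT dark; AlphaScreen read.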
BAZ2B block: BAZ2B (human) inhibition; AlphaScreen BAZ2B-H3K14Ac peptide displacement; AID 504333; Potency, µM (titrated, usually from 114 µM), without a hit: top-dose activity change, negative = inhibition, actives largely listed as inhibitors; 360,000 tested, 4.4% active; Q9UIF8; further: on the % scale 0 is the no-effect control and ±100 the full control effect; nearly all actives have a fitted effect of over 60% in size
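In this displacement format the biotinylated H3(5-23) peptide acetylated at Lys14 serves as ligand at 50 nM, with BAZ2B at 50 nM in PBS pH 7.4 containing 0.01% Tween-20. Donor and acceptor beads are 10 ug/mL final.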
HP1b chromo inh: blocks HP1-beta chromodomain binding to methylated histone tails. P83916. AlphaScreen HP1-beta / biotin-H3K9me3 peptide binding. Potency, µM (titrated, usually from 114 µM), for inactives: at the top dose activity change, negative = inhibition, actives largely listed as inhibitors. 390,000 tested, 0.56% active. AID 540317; further: nearly all actives have a fitted effect of over 70% in size
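Compound inhibition of the preformed complex between 50 nM HP1-beta and 50 nM biotinylated H3K9me3 peptide was read by AlphaScreen. Buffer was PBS pH 7.4 with 0.01% Tween-20. Incubations ran 30 min at room temperature, with 10 ug/mL donor/acceptor beads.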
JMJD2A Tudor inh: blocks the human JMJD2A Tudor domain. 390,000 tested, 4.4% active. AlphaScreen JMJD2A-Tudor / H3K4me3 peptide binding. O75164. Potency, µM (top dose mostly 114 µM), inactives show at the top dose activity change, negative = inhibition, hits mostly inhibitors. AID 504339; further: on the % scale 0 is the no-effect control and ±100 the full control effect; nearly all actives have a fitted effect of over 50% in size
Target sequence (O75164 whole entry, looked up, the tested form may be a part): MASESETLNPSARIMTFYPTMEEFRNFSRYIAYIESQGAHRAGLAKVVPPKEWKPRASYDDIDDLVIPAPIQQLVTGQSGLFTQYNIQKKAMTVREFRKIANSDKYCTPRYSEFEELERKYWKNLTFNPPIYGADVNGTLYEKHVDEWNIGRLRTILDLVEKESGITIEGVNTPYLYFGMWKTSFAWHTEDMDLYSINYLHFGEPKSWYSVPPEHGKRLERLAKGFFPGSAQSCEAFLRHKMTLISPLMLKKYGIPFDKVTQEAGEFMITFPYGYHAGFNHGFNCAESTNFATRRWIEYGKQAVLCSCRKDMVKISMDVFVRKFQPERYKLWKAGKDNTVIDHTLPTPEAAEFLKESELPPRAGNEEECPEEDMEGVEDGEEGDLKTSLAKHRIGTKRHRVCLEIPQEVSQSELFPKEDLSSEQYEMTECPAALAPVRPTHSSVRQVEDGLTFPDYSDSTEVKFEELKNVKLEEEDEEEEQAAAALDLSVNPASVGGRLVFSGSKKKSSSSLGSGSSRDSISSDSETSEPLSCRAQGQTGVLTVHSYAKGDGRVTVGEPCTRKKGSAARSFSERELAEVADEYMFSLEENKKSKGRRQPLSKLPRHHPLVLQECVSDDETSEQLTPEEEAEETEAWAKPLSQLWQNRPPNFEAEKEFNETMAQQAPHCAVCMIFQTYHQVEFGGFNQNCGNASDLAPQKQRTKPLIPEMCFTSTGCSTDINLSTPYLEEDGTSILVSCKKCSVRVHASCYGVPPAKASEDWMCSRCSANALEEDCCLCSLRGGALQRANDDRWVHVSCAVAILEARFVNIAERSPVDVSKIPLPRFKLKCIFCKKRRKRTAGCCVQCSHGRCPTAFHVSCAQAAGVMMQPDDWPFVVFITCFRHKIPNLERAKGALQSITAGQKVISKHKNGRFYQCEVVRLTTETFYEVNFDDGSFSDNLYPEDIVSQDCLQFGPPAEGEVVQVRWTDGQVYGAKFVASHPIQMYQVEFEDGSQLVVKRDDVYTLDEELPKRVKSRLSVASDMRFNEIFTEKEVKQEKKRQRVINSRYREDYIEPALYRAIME
G9a inh: G9a (human) methyltransferase inhibition; G9a H3K9 monomethylation, AlphaScreen, 2 h; Potency, µM (titrated, usually from 102 µM), inactives show at the highest dose activity, negative = inhibition, hits mostly inhibitors; 350,000 tested, 8.8% active; further: on the % scale 0 is the no-effect control and ±100 the full control effect; nearly all actives have a fitted effect of over 75% in size
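Using a bead-based AlphaScreen, monomethylated H3K9 product from 2 h room-temperature reactions (G9a 20 nM, peptide 500 nM, SAM 20 uM) was detected with 0.5 ug/mL rabbit anti-H3K9me1 antibody.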
Numbers without * were called inactive; ? = inconclusive; / = not tested or not shown; ! = a repeat was not active; [ ] = another dose, or the depositor's remark. An excerpt weighted towards active compounds, which were near 10% of everything screened. The call rests on the fitted dose curve; in most records, active means well fitted curve in the direction sought with a large enough effect; inconclusive means small, poorly fitted or top-dose-only effect, or another doubt; inactive means no such curve, though single readings can be large; an effect the other way counts as inactive or inconclusive. Potency means the concentration at half of the fitted maximal effect.

SMILES	GLS inhibitor	L3MBTL1 inh	BAZ2B block	HP1b chromo inh	JMJD2A Tudor inh	G9a inh
COc1cccc(CN(C(=O)c2cccs2)C2CCS(=O)(=O)C2)c1 (stereo not given)	-1.9%	/	-14.2%	9.9%	56.2µM*	20.2%
COc1ccc(-n2c(/C=C/c3cccc(C(F)(F)F)c3)nc3ccccc3c2=O)cc1Cl	-0.5%	/	0.5%	21.2%	-8.3%	1.1%[59 µM]
CN[C@@H]1[C@H](O[C@H]2[C@H](O[C@H]3[C@H](O)[C@@H](O)[C@H](N=C(N)N)[C@@H](O)[C@@H]3N=C(N)N)O[C@@H](C)[C@]2(O)C=O)O[C@@H](CO)[C@H](O)[C@H]1O	0.3%	/	/	/	/	17.8µM*
CS(=O)(=O)N(CC(=O)NCCSCc1ccccc1)c1cc(C(F)(F)F)ccc1Cl	-4.5%	/	-1.3%	52.0%	-19.0%	2.2%[59 µM]
CCONC(=O)Nc1ccccc1[N+](=O)[O-]	14.0%	3.1%	11.5%	23.9%	-6.0%	70.8µM*
Cc1ccc(-c2csc(N=C(N)N)n2)cc1	-10.1%	-25.0%	?	3.4%	-31.4%	?
O=C(Cn1cc(SCc2ccccc2Cl)c2ccccc21)N1CCCCCC1	-12.1%	/	-23.3%	40.3%	0.4%	-2.8%[59 µM]
CCc1nnc(SCc2nc(-c3ccccc3)oc2C)c2cc3sccc3n12	9.8%	/	-23.9%	14.3%	-22.0%	-9.8%[59 µM]
CC1CCC2(CC1)NC(=O)N(CC(=O)N1CCOCC1)C2=O (stereo not given)	-3.1%	-8.0%	/	15.6%	-4.1%	/
O=C(c1ccccc1)N1CCC(c2nc3ccccc3o2)CC1	3.1%	/	-31.4%	53.4%	-2.6%	11.6%[59 µM]
CCOC(=O)CN1NC2(CCCCCC2)NC1=S	13.3%	-4.5%	-10.7%	59.6%	50.1µM*	/
O=C(Nc1cccc(F)c1)c1ccc2oc(=O)n(Cc3ccccc3)c2c1	2.8%	/	-6.4%	17.0%	-9.3%	34.3%[59 µM]
C=CC[n+]1c(-c2ccc(C)cc2)csc1Nc1ccc(NC(C)=O)cc1	0.6%	-0.2%	?	13.8%	?	?
COc1cccc2c1C(=O)c1c(O)c3c(c(O)c1C2=O)C[C@](O)(C(=O)CO)C[C@@H]3O[C@H]1C[C@H](N)[C@@H](O)[C@H](C)O1	1.0%	/	/	/	/	?
CC(C)(C)C1CCc2c(sc(NC(=O)c3cccc(Cl)c3)c2C(=O)NCc2ccco2)C1 (stereo not given)	-18.5%	/	1.7%	29.9%	6.6%	-3.6%[59 µM]
COc1ccc2c(c1)-c1nc(NC(=O)c3ccc(C)cc3)sc1CC2	3.0%	/	-0.4%	33.7%	-20.6%	-31.9%[59 µM]
COc1cc(/C=N/Nc2ccc(F)cc2F)cc(OC)c1O	18.7%	-16.8%	?	?	79.4µM*	1.58µM*
COc1ccccc1-n1c(C)cc(/C=C2/C(=N)N3C(=NC2=O)SN=C3S(C)(=O)=O)c1C	1.6%	/	/	10.5%	-35.7%	50.1µM*
COc1ccc(-c2[nH]ncc2CN2CCN(c3ccc(F)cc3)CC2)cc1	15.4%	?	?	15.9%	-32.2%	50.1µM*
CN(C)c1ncc2nc(-c3ccccc3)c(=O)n(C)c2n1	/	/	/	/	/	8.0%[0.501 µM]
Cc1ccc(CN2CCNC(=O)C2CC(=O)N(C)C2CCCCC2)cc1 (stereo not given)	-14.8%	/	-12.4%	28.1%[57 µM]	4.4%	44.7µM*
O=C(Nc1ccc2nc(-c3ccc4nc[nH]c4c3)[nH]c2c1)c1cccs1	-0.5%	9.9%	-28.1%	?	-35.1%[57.1 µM]	22.4µM*
COc1ccc(N(CC(=O)N/N=C/c2ccco2)S(=O)(=O)c2ccccc2)cc1	6.3%	?	?	?	?	50.1µM*
CN(C)CC(C)(C)CNS(=O)(=O)c1ccc(Cl)c(Cl)c1	-21.3%	2.8%	?	-11.0%	17.8µM*!	?
COc1ccc(S(=O)(=O)N2CCC(C(=O)NCc3ccc(C)cc3)CC2)cc1	-4.2%	/	-12.5%	14.2%[57 µM]	-0.7%	-10.5%
SMILES	GLS inhibitor	L3MBTL1 inh	BAZ2B block	HP1b chromo inh	JMJD2A Tudor inh	G9a inh
COc1cccc(CNC(=O)Cc2csc(NC(=O)Nc3ccccc3OC)n2)c1	7.1%	-13.1%	-32.7%	16.2%	-26.4%	?
C#CCOCCOCCOCCNc1nc(N2CCN(C(=O)Cn3cc(CCCN=C(N)N)nn3)CC2)nc(N2CCN(C(=O)[C@H]([C@@H](C)CC)n3cc(CCCN=C(N)N)nn3)CC2)n1	/	-0.6%	?	/	/	22.4µM*
COc1ccc2[nH]cc(CCNC(=O)Nc3cc(C)cc(C)c3)c2c1	31.5%	/	-30.7%	2.3%	?	-3.7%[59 µM]
COC(=O)c1[nH]c(C)c(/C(O)=C2\C(=O)C(=O)N(CCN(C)C)C2c2ccco2)c1C (stereo not given)	-0.1%	1.5%	-0.6%	35.4%	-5.6%	?
Cc1ccc(C(=O)O)cc1NC(=S)NC(=O)c1ccc(-c2ccccc2)cc1	0.0%	-15.4%	-32.5%	?	?	14.1µM*
COc1ccc(N2CCN(C(CNC(=O)c3cccs3)c3ccco3)CC2)cc1 (stereo not given)	31.7%	-11.7%	?	?	?	44.7µM*
O=C(C[n+]1cc(-c2ccccc2)n2c1CCCCC2)c1ccc(Br)cc1	-4.2%	-9.4%	-24.1%	15.7%	-16.8%	50.1µM*
CCOC(=O)C1CCN(C(=O)CCNS(=O)(=O)c2ccc(C)cc2)CC1	-0.6%	5.3%	3.7%	56.5%	-6.5%	4.0%[12.7 µM]
N#Cc1c(-c2ccncc2)cc(-c2ccc(F)cc2)nc1N	3.2%	/	8.4%	42.4%	-3.1%	36.6%
CCc1nc(C)cn1S(=O)(=O)c1cc(Br)c(C)cc1OC	9.1%	-11.8%	-18.7%	5.0%	-18.6%	?
C/C(=N\NC(=O)C1=NNC(=O)C1C)c1cccs1 (stereo not given)	-0.1%	16.0%	?	26.9%	-2.3%[11.4 µM]	44.7µM*
CCCOc1cccc(C2C(C(=O)c3cc4ccccc4o3)=C(O)C(=O)N2c2cc(C)on2)c1 (stereo not given)	5.7%	/	?	-5.4%[57 µM]	?	-2.3%[0.501 µM]
CC(=O)c1cc(-c2ccccc2)n(CC(=O)NC2CCCC2)c1C	1.4%	11.1%	?	26.5%	-7.7%	-6.8%[59 µM]
CCOC(=O)N1CCc2c(sc3c2c(=O)n(CCc2ccccc2)c(=O)n3Cc2ccc(F)cc2)C1	-12.8%	/	?	37.5%	-14.2%	?
CCOc1ccc(Nc2sc(C(=O)c3ccc4c(c3)OCO4)c(N)c2S(=O)(=O)c2ccc(C)cc2)cc1	5.5%	/	-20.9%	15.8%[57 µM]	-26.8%	4.3%[59 µM]
C=CCOC(=O)C1=C(C)N=c2s/c(=C3\C(=O)N(CC(=O)O)c4ccccc43)c(=O)n2C1c1ccc(OC)cc1 (stereo not given)	22.4µM*	-21.0%	?	-18.9%	?	8.91µM*
CCn1c2ccccc2c2cc(CN3CCN(S(C)(=O)=O)CC3)ccc21	8.0%	-2.3%	?	?	?	-0.3%[59 µM]
COC(=O)c1c(NC(=O)COc2ccc(C)cc2Br)sc2c1CCCC2	-7.2%	/	2.9%	39.5%	-5.9%	-32.3%[59 µM]
CCC1CN(C(=O)N2CCC(C(=O)NCCc3ccccc3Cl)CC2)c2cc(C)ccc2O1 (stereo not given)	1.2%	/	-24.8%	52.3%	-18.1%	-20.6%[59 µM]
COc1cc(/C=C2/C(=N)N3N=C(CC(=O)N4CCOCC4)SC3=NC2=O)ccc1OCc1ccc(F)cc1	-8.1%	/	-23.1%	9.9%	4.47µM*	12.4%
Cc1c(C(=O)Nc2ccc(-c3nc4cc(Cl)ccc4o3)cc2)oc2ccccc12	0.5%	/	2.7%	23.0%	-7.8%	-34.9%[59 µM]
COc1ccc(OC)c(CN2CCN(S(=O)(=O)c3ccccc3)CC2)c1	3.1%	/	?	?	20µM*	-28.2%[59 µM]
